Test results as given in PubChem BioAssay.
Potency and affinity values are given separately. Values without a mark were called inactive. The rule behind the calls is not given here.

Experiment: toxicity toward immortalized ovarian surface epithelium – cell-based, plate reader, dry powder samples, cytotoxicity control for PAX8 inhibitor project, dose response (AID 743045);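 note: 0% = neutral control median and -100% = positive control median; more negative values mean more cell killing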
Conditions: IOSE-T80 ovarian epithelial cells; series mostly up to 35 µM; activity change, negative = cytotoxicity: at the top concentration

Row | SMILES | activity change, negative = cytotoxicity
1 | O=C(Nc1ccc(C(F)(F)F)cc1)Nc1ccc2c(c1)[C@@H]1C[C@H](CC(=O)N3CCc4ccccc4C3)O[C@H](CO)[C@@H]1O2 | 14.2% [at 30 µM]
2 | CC(C)NC(=O)N(C)C[C@H]1OCCCC[C@@H](C)Oc2ccc(NC(=O)Nc3ccc(C(F)(F)F)cc3)cc2C(=O)N([C@@H](C)CO)C[C@H]1C | -11%
3 | COc1cccc(C#Cc2ccc3c(c2)O[C@@H](CN(C)C(=O)c2ccccn2)[C@H](C)CN([C@@H](C)CO)S3(=O)=O)c1 | 21.1%
4 | C[C@@H]1CCCCO[C@@H](CN(C)C(=O)Nc2ccc(C(F)(F)F)cc2)[C@H](C)CN([C@H](C)CO)C(=O)c2cc(NS(=O)(=O)c3ccc(Cl)cc3)ccc2O1 | 22.1%
5 | C[C@@H]1CCCCO[C@@H](CN(C)S(=O)(=O)c2ccc(F)cc2)[C@H](C)CN([C@H](C)CO)C(=O)c2cc(NS(=O)(=O)c3ccc(Cl)cc3)ccc2O1 | 16.1%
6 | CC(C)CC1NC(=S)N(Cc2ccccc2)C1=O (centres undefined) | -9.09% [at 50 µM]
7 | CC(C)CC#Cc1ccc2c(c1)O[C@H](CN(C)S(=O)(=O)c1ccc(F)cc1)[C@@H](C)CN([C@@H](C)CO)S2(=O)=O | 18.8%
8 | C[C@@H]1CCCCO[C@H](CN(C)CC2CCCCC2)[C@H](C)CN([C@@H](C)CO)C(=O)c2cc(NC(=O)Nc3ccccc3)ccc2O1 | 7.12%
9 | C[C@H]1CCCCO[C@H](CN(C)Cc2ccc(C(F)(F)F)cc2)[C@@H](C)CN([C@@H](C)CO)C(=O)c2cc(NS(=O)(=O)c3cccs3)ccc2O1 | 16.8%
10 | C[C@@H]1CCCCO[C@H](CN(C)C(=O)Nc2ccc(C(F)(F)F)cc2)[C@@H](C)CN([C@@H](C)CO)C(=O)c2cc(NC(=O)Nc3ccc(C(F)(F)F)cc3)ccc2O1 | 2.3%
11 | COc1cccc(S(=O)(=O)N2CCCCN3[C@@H](CO)[C@@H](c4ccc(C#CCC(C)C)cc4)[C@@H]3C2)c1 | -1.87%
12 | C[C@H]1CCCCO[C@@H](CN(C)Cc2ccc3c(c2)OCO3)[C@@H](C)CN([C@@H](C)CO)C(=O)c2cc(NC(=O)Nc3ccc(F)cc3)ccc2O1 | -11.2%
13 | Cc1ccc(S(=O)(=O)Nc2ccc3c(c2)C(=O)N([C@H](C)CO)C[C@@H](C)[C@H](CN(C)Cc2ccc(Cl)c(Cl)c2)OCCCC[C@H](C)O3)cc1 | 21.3%
14 | C[C@@H]1CN([C@H](C)CO)S(=O)(=O)c2ccc(-c3ccc(C#N)cc3)cc2O[C@@H]1CN(C)Cc1cccc(F)c1 | 11.5%
15 | C[C@H]1CN([C@@H](C)CO)C(=O)Cc2cc(NC(=O)NC3CCCCC3)ccc2O[C@H]1CN(C)Cc1ccc(-c2ccccc2)cc1 | 1.98%
16 | O=C(Nc1ccc(F)cc1)N1CC(=O)N2[C@@H](CO)[C@@H](c3ccc(C#Cc4ccc(F)cc4)cc3)[C@@H]2C1 | 50.1%
17 | Cc1ccc(S(=O)(=O)N(C)C[C@H]2Oc3cc(C#Cc4ccncc4)ccc3S(=O)(=O)N([C@H](C)CO)C[C@H]2C)cc1 | -47.6%
18 | O=C(Cc1ccccc1)N1CC[C@H]2[C@H](CO)Nc3ccc(C4=CCCCC4)cc3[C@H]21 | 22%
19 | Cc1noc(C)c1S(=O)(=O)Nc1ccc2c(c1)C(=O)N([C@H](C)CO)C[C@@H](C)[C@H](CN(C)C(=O)Nc1ccc(C(F)(F)F)cc1)OCCCC[C@@H](C)O2 | -1.61%
20 | C[C@@H]1CN([C@H](C)CO)C(=O)c2cc(NC(=O)Cc3ccccc3)ccc2O[C@@H](C)CCCCO[C@@H]1CN(C)Cc1ccc(C(F)(F)F)cc1 | 8.48%
21 | C[C@H](CO)N1C[C@H](C)[C@@H](CN(C)S(=O)(=O)c2cccc(F)c2)OCc2ccccc2-c2c(n(C)c3ccccc23)C1=O | 0.348%
22 | C[C@@H]1CN([C@@H](C)CO)C(=O)Cc2cc(NC(=O)Cc3cn(C)c4ccccc34)ccc2O[C@H]1CN(C)Cc1ccc(Oc2ccccc2)cc1 | -19%
23 | C[C@H]1CCCCO[C@H](CN(C)C(=O)C2CCCCC2)[C@@H](C)CN([C@@H](C)CO)C(=O)c2cc(NS(=O)(=O)c3ccc(Cl)cc3)ccc2O1 | -0.871%
24 | C[C@@H]1CN([C@H](C)CO)C(=O)c2cc(NC(=O)Nc3ccc(F)cc3)ccc2O[C@@H](C)CCCCO[C@@H]1CN(C)Cc1ccc(Cl)c(Cl)c1 | -3.71%
25 | C[C@@H]1CN([C@H](C)CO)C(=O)c2cc(NC(=O)Nc3cccc4ccccc34)ccc2O[C@@H]1CN(C)C(=O)Nc1cccc2ccccc12 | 31.2%
26 | C[C@@H]1CCCCO[C@H](CN(C)Cc2ccc(C(F)(F)F)cc2)[C@H](C)CN([C@H](C)CO)C(=O)c2cc(NC(=O)c3ccccc3)ccc2O1 | 24%
27 | Cc1ccccc1-c1ccc2c(c1)O[C@H](CN(C)C(=O)Nc1ccc(C(F)(F)F)cc1)[C@@H](C)CN([C@H](C)CO)S2(=O)=O | 4.06%
28 | COc1ccccc1C#Cc1ccc2c(c1)O[C@@H](CN(C)Cc1cncnc1)[C@H](C)CN([C@H](C)CO)S2(=O)=O | 8.45%
29 | C[C@@H]1CN([C@H](C)CO)S(=O)(=O)c2ccc(C#CC3CCCC3)cc2O[C@H]1CN(C)Cc1cccnc1 | 12.8%
